Records with an inconclusive call do not appear. Unmarked numbers belong to inactive results. Activity calls are given as the source filed them. Calls follow the shape of the dose curve; as a rule, active = well fitted cell-killing curve with a large enough effect in the repeat runs; inconclusive = weak or mixed curves, or effect the other way; inactive = flat fitted curve, though single readings scatter.
% is scaled to controls: 0 for no effect and ±100 for the full control effect.

This test in a line: cAMP Responsive Elements (CRE) small molecule antagonists, cell-based qHTS assay: qHTS cell viability counter screen (AID 2060913). Also: nearly all actives have a fitted effect of over 40% in size. As to conditions: CRE-bla HEK293T viability, CellTiter-Glo luminescence, 5 h; series mostly up to 92.4 µM; viability change, negative = cytotoxic: at the top concentration. The method in brief: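 CRE-bla HEK293T cells were seeded in assay medium with 10% dialyzed FBS, incubated 18 hrs at 37 C, then exposed to compounds plus 0.25 uM final NKH477 for 3 hrs. Viability was read by CellTiter-Glo luminescence after 30 min, in the same wells.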
In general terms: In qHTS, concentration-response curves come from the screen itself.
Take `C[C@]12C=CC(=O)C=C1CC[C@H]1[C@@H]3C[C@@H](O)[C@](O)(C(=O)CO)[C@@]3(C)C[C@H](O)[C@@]12F`: the Potency result was “inactive”.

With `O=C(O)CCCCCC(=O)O`, the “viability change, negative = cytotoxic” value is -5.23%.

Take `Nc1nc(F)nc2c1ncn2[C@@H]1O[C@H](CO)[C@@H](O)[C@@H]1O`: the “viability change, negative = cytotoxic” value was -2.33% [at 42.5 µM].

For the compound `O=C1c2ccccc2C(=O)C1c1nc2ccccc2c(Br)c1O`, the “viability change, negative = cytotoxic” value is 5.15%.

For `CCN(CC)CCNC(C(=O)OCCC(C)C)c1ccccc1` (configuration not stated), the “viability change, negative = cytotoxic” value is -0.48% [at 42.5 µM].

As for `Sc1nc2ccccc2s1`, the “viability change, negative = cytotoxic” value was 2.92%.

`CCCCCCCC/C=C\CCCCCCCC(=O)OCCO`: the “viability change, negative = cytotoxic” value was 15.7%.

For `O=C(O)Cc1ccccc1Oc1ccc(Cl)cc1Cl`, the “viability change, negative = cytotoxic” value was 3.67% [at 42.5 µM].

`CC(C)(c1ccc(O)cc1)c1ccc(O)cc1`: the “viability change, negative = cytotoxic” value is 7.7%.

Take `CCCCCCOC(=O)CC(CC(=O)OCCCCCC)(OC(=O)CCC)C(=O)OCCCCCC`: the “viability change, negative = cytotoxic” value is -3.06%.

As to `CC(C)OC(C)C`, the “viability change, negative = cytotoxic” value was 4.96%.

Take `C=C(C)C(=O)OCCCCCCCCCCCCC`: the “viability change, negative = cytotoxic” value was 8.47%.

For `CCCCCCOC(=O)c1ccc(O)cc1`, the Potency entry is “inactive”.

With `CC(=O)N[C@@H](CO)C(=O)N[C@@H](CC(=O)O)C(=O)N[C@@H](CCCCN)C(=O)N1CCC[C@H]1C(=O)O`, the “viability change, negative = cytotoxic” value is 6.53% [at 42.5 µM].

Regarding `SC1CCCC1`, the “viability change, negative = cytotoxic” value was -1.11%.

For `CCOC(=O)C(=O)CCCCCCl`, the “viability change, negative = cytotoxic” value was -0.234% [at 42.5 µM].

Take `Nc1ccc(F)cc1`: the “viability change, negative = cytotoxic” value is 8.73%.

Regarding `CN1C(CCl)Nc2cc(Cl)c(S(N)(=O)=O)cc2S1(=O)=O` (configuration not stated), the “viability change, negative = cytotoxic” value is 4.03% [at 42.5 µM].

For `CCCCCC1Nc2cc(C(F)(F)F)c(S(N)(=O)=O)cc2S(=O)(=O)N1` (configuration not stated), the “viability change, negative = cytotoxic” value was -2.19% [at 42.5 µM].

In the case of `O=C1O[C@H]([C@H](O)CO)C(O)=C1O`, the Potency entry is “inactive”.

`N#Cc1nc(Cl)c(Cl)c(Cl)c1Cl`: the “viability change, negative = cytotoxic” value is 15.5%.

As for `C#Cc1cccc(Nc2ncnc3cc(OCCOC)c(OCCOC)cc23)c1`, the “viability change, negative = cytotoxic” value is -19.3% [at 42.5 µM].

(Values after PubChem BioAssay (Tox21).)
